Drawing on PubChem BioAssay, this text covers composite z-score and z-score for 16 compounds.

Test [1] in a line: anti-His antibody binders, primary screen, artefact control for SMM control protein annotation, biochemical, small-molecule microarray, 635 nm fluorescence (AID 1128).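 Further: score merges feature fluorescence with signal-to-noise for each printed compound spot.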 As to conditions: anti-His Alexa647 antibody binding, higher = more signal.
For test [2], the system named is Human papillomavirus type 1a E7 protein (residues 1-88). The test is described as follows: HPV1a E7 small-molecule binders, primary screen, biochemical, small-molecule microarray, residues 1-88, 635 nm (AID 1129). As to conditions: small-molecule microarray binding, fluorescence 635 nm; higher = more signal.
Test [3] addresses Focal adhesion kinase 1 (Homo sapiens) (UniProt Q05397). In words: small-molecule microarray binders of FAK, primary screen, biochemical, 635/667 nm fluorescence, BSA, DTT (AID 1130).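 Further: composite of spot emission at 667 nm and signal to noise over triplicate slides.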 As to conditions: PTK2 binding, 635 nm fluorescence, higher = more signal.
In test [4] the test system is Fibrinogen (Alexa647-labelled). In words: fibrinogen binders on compound microarrays, profiling panel, artefact control for SMM control-protein annotation, biochemical, small-molecule microarray, 635/667 nm fluorescence (AID 1131).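 Further: z-score merges 667 nm fluorescence with per-spot signal-to-noise over triplicate slides.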 The conditions noted are these: fibrinogen-A647 binding fluorescence, higher = more signal.
Test [5] has as its target Follistatin (Homo sapiens) (UniProt P19883). The test is described as follows: follistatin binders on small-molecule microarrays, primary screen, biochemical, small-molecule microarray, 635/667 nm fluorescence (AID 1132). The conditions noted are these: FST binding, 635 nm fluorescence, higher = more signal.
The target of test [6] is Fibroblast growth factor 2 (Homo sapiens) (UniProt P09038). In words: FGF2 binders on small-molecule microarrays, primary screen, biochemical, small-molecule microarray, 635/667 nm fluorescence (AID 1133). The conditions noted are these: small-molecule microarray binding, FGF2, fluorescence 635/667; higher = more signal.
Sequence of Fibroblast growth factor 2 (Homo sapiens) (P09038 whole entry, looked up): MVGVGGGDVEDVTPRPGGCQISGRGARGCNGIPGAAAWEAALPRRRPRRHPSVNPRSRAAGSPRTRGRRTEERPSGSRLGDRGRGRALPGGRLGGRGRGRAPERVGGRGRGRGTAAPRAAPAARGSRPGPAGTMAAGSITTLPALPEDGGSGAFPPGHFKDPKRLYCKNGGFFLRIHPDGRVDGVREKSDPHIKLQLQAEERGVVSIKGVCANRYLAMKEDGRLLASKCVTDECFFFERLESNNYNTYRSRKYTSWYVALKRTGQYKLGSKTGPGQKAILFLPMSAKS
A short description of test [7]: mitochondrial membrane potential change in A549 cells, profiling panel, cell-based, JC-1 fluorescence, basal, 24 h, 100 nL (AID 1138).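 Further: A549 lung adenocarcinoma cells under basal conditions with no added stimulus; test concentration not given here.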 As to conditions: higher = more signal.
For a further test, the system named is Lefty1. The test is described as follows: Lefty1 binders on small-molecule microarrays, primary screen, biochemical, small-molecule microarray, 635/667 nm fluorescence (AID 1139). As to conditions: small-molecule microarray binding, fluorescence 635/667; higher = more signal.
Test [8] has as its system wheat germ agglutinin (Triticum aestivum), Alexa647-labelled. The test is described as follows: wheat germ agglutinin binders on compound microarrays, profiling panel, artefact control for SMM control-protein annotation, biochemical, small-molecule microarray, 635/667 nm fluorescence (AID 1140).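 Further: score merges 667 nm feature emission with signal to noise over triplicate slides.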 As to conditions: WGA-A647 binding, 635 nm fluorescence, higher = more signal.

Test [9] deals with Luciferin 4-monooxygenase (Photinus pyralis) (UniProt P08659). The test is described as follows: firefly luciferase enzyme inhibitors, primary screen, biochemical, luminescence, purified enzyme, 2006 set (AID 1141).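 Further: cell-free assay with purified firefly luciferase at 100 ng per well in PBS; test concentration not given here.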 As to conditions: SteadyGlo luminescence, 30 min, higher = more signal, called active from +8 up or from −8 down.
Sequence of Luciferin 4-monooxygenase (Photinus pyralis) (P08659 whole entry, looked up): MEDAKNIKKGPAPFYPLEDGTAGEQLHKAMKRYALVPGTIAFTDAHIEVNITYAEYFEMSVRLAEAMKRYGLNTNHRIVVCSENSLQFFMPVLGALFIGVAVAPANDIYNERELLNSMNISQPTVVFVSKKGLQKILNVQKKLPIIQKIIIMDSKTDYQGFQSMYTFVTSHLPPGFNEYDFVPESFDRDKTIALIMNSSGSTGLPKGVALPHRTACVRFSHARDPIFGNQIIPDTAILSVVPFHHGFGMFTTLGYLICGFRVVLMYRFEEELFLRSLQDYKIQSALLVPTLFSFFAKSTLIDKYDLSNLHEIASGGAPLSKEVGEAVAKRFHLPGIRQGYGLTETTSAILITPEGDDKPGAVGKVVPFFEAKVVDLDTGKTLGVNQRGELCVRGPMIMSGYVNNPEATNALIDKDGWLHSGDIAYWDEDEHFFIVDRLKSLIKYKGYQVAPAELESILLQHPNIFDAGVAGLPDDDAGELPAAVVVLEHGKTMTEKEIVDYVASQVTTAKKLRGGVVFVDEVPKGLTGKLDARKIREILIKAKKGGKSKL

Each structure is given as a SMILES string. Calls of active or inactive are those of the source.

Sequence of Follistatin (Homo sapiens) (P19883 whole entry, looked up): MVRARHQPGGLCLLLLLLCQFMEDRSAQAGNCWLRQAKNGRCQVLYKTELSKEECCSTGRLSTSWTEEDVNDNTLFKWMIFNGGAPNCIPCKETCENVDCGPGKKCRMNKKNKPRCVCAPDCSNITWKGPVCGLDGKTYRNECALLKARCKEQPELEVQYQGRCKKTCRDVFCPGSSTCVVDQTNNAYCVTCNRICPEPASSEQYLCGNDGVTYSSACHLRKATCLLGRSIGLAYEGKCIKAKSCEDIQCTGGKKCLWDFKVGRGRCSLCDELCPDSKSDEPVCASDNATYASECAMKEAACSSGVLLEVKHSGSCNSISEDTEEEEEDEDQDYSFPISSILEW
Sequence of Focal adhesion kinase 1 (Homo sapiens) (Q05397 whole entry, looked up): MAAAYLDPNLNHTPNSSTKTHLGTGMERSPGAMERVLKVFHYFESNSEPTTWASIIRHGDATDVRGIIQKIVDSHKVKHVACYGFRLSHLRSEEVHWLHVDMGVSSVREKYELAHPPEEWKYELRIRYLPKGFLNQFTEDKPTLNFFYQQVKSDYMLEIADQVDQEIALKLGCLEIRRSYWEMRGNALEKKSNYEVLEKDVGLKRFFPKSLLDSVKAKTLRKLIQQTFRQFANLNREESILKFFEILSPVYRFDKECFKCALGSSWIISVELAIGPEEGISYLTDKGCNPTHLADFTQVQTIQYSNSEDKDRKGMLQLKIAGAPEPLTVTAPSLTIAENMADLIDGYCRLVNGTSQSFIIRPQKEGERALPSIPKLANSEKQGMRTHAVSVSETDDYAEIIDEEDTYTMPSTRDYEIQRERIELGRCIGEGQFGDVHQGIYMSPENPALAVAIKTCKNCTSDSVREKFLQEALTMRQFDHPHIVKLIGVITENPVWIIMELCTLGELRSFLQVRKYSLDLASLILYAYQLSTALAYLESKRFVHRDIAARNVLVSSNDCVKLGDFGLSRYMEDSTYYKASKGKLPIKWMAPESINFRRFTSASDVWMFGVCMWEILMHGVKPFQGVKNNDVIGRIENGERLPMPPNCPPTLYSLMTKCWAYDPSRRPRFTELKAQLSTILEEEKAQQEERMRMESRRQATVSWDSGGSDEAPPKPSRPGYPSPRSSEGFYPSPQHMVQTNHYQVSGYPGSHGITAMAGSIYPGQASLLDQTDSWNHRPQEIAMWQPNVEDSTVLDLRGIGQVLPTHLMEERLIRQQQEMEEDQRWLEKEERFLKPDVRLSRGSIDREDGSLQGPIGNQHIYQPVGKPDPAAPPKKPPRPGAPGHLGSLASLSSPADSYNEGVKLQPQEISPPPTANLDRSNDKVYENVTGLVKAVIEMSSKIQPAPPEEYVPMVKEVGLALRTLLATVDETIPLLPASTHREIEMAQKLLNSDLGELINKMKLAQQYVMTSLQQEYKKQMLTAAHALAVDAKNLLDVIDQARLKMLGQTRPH

Regarding `COCCCNC(=O)[C@@]1(Cc2ccccc2N=[N+]=[N-])N=C(c2ccc(OCCCO)cc2)O[C@H]1c1ccccc1CN=[N+]=[N-]`, the composite z-score in test [1] was 2.71; in test [2], 1.23; in test [3] it was 1.06; in [4], 0.998; in [5] it was 1.04; in test [6] it was 0.969. In addition, the composite z-score with Lefty1 is -0.113; in test [8] it was 1.05. Also, the z-score in [7] was 1.64; in test [9] it was -3.93 (inactive).
As for `C[N+](C)(C)CCCC[C@@H]1NC(=O)[C@@H]2C[C@H](C(=O)O)[C@H](c3cccc(OCCO)c3)N2C1=O`, the composite z-score was 0.0065 in [1]; -0.586 in [2]; -0.466 in test [3]; -1.46 in test [4]; 1.45 in test [5]; 1.5 in [6]. For the same compound, the composite z-score in the test on Lefty1 was 0.135; in [8] it was 0.218. For the same compound, the results for the z-score in test [7] and in test [9] were 1.08 and -1.99 (inactive), respectively.
For the compound `COc1ccc([Si](C)(C)[C@@H]2[C@@H](CCO)O[C@]3(C(=O)N(Cc4ccc(N5C(=O)c6ccccc6Oc6ccccc65)cc4)c4ccccc43)[C@H]2C)cc1`, the composite z-score was 0.0758 in test [1]; -0.235 in [2]; -0.394 in test [3]; -0.0953 in test [4]; -0.163 in [5]; -1.1 in [6]. For the same compound, the results for the composite z-score (in the test on Lefty1; in [8]) were 0.0179 and 0.104, respectively. Further, the figures for the z-score in [7] and in test [9] were -0.285 and 0.173 (inactive), respectively.
Consider `CCCc1cc2c(n1Cc1ccc(OC)cc1)C(C)C1CN(C(=O)c3ccccc3)C(C)(C(=O)OC)C21` (stereo not given), for which the composite z-score in test [1] was 2.74; in test [2], 1.24; in test [3], 1.56; in [4], 1.01; in test [5], 0.0092; in [6], -1.19. For the same compound, the composite z-score was -0.515 with Lefty1 and 1.47 in [8]. The z-score is 0.788 in [7] and 0.062 (inactive) in [9].
For the compound `Cc1ccc(S[C@]2(C(=O)NCCN3CCOCC3)CC(=O)N(C3Cc4ccccc4C3)[C@@H]2c2ccc(CO)cc2)cc1`, the composite z-score in test [1] was 1.22; in test [2] it was 0.0419; in test [3], 0.82; in test [4] it was -0.778; in test [5] it was -0.135; in test [6], -0.592. Besides, the composite z-score in the test on Lefty1 is -1.47; in test [8], -0.278. In addition, the figures for the z-score in test [7] and in [9] were 0.161 and 0.54 (inactive), respectively.
Regarding `O=C1c2ccccc2C(=O)C2CC([C@H]3Oc4ccccc4S(=O)(=O)N4CCC[C@@H]34)=CCC12` (stereo not given in full), the composite z-score in test [1] was -0.0332; in test [2], 0.101; in test [3], 0.867; in test [4], 0.788; in test [5], -0.0849; in [6], 0.189. The composite z-score in the test with Lefty1 was -0.02; in [8] it was 0.47. The results for the z-score in test [7] and in test [9] were -0.309 and -0.759 (inactive), respectively.
On to `[N-]=[N+]=NCc1ccccc1C[C@]1(C(=O)NCCN2CCOCC2)N=C(c2ccc(OCCCO)cc2)O[C@H]1c1ccccc1`, for which the composite z-score in test [1] amounted to 0.478; in test [2], 1.22; in test [3], 0.378; in test [4], 1.01; in test [5] it was 1.39; in [6] it was 0.473. The composite z-score in the test with Lefty1 is 0.649; in [8], 0.556. The results for the z-score in test [7] and in test [9] were 1.02 and 0.375 (inactive), respectively.
Regarding `COCCOC(=O)N1C(=O)[C@@]2(c3ccccc31)[C@H](c1ccc(OCCO)cc1)N1[C@H](c3ccccc3)[C@H](c3ccccc3)OC(=O)[C@H]1[C@@H]2C(=O)NC[C@H](O)c1ccccc1`, the composite z-score worked out at 1.95 in [1]; 1.23 in [2]; 0.327 in test [3]; 0.937 in [4]; 1.32 in test [5]; 1.03 in [6]. Besides, the composite z-score in the test on Lefty1 was found to be 0.714; in test [8], 1.05. For the same compound, the z-score was 0.414 in test [7] and -0.652 (inactive) in test [9].
For the compound `C=C(CCCC)/C(=C/C[C@@H](OC(=O)c1ccncc1)c1ccccc1OCCO)c1cc(C(=O)OC)ccc1OC`, the composite z-score in test [1] stood at 2.82; in test [2] it was 1.22; in test [3], 1.38; in test [4] it was 0.979; in [5] it was 0.549; in [6], 0.213. Further, the composite z-score with Lefty1 was 0.444; in [8], 1. Also, the z-score is 3.24 in test [7] and -1.76 (inactive) in test [9].
In the case of `CC(C)[Si](C#C[Si](C(C)C)(C(C)C)C(C)C)(O[C@H](C)c1cn(Cc2cccc(Cl)c2)nn1)C(C)C`, the composite z-score in [1] came out at 0.604; in test [2], 1.11; in test [3], 0.586; in [4] it was 0.715; in test [5] it was 0.396; in [6] it was 0.67. Also, the composite z-score with Lefty1 worked out at 0.714; in [8], 1.17. Besides, the z-score was 2.01 in [7] and -1.11 (inactive) in [9].
For the compound `C#CCNS(=O)(=O)N(C)C`, the composite z-score in test [1] is 0.446; in [2], 0.928; in test [3], 0.17; in test [4], 0.276; in test [5] it was 0.103; in test [6] it was 0.203. In addition, the composite z-score with Lefty1 came to 0.643; in test [8] it was 0.0088. Further, the z-score in [7] was 0.497; in test [9], 0.991 (inactive).
With `C=CCC(OC(C)=O)[C@@H]1[C@@H](N(Cc2cccc3ccccc23)C(=O)Cc2ccc(F)cc2)c2cc(OCCCO)ccc2N1C(=O)Cc1ccc(OC)cc1` (stereo not given in full), the composite z-score in [1] was -0.241; in [2] it was -0.0072; in test [3] it was -0.142; in test [4], 0.766; in test [5], 0.532; in [6], -0.109. For the same compound, the composite z-score came out at 0.391 with Lefty1 and 0.672 in [8]. In addition, the z-score in test [7] is -0.189; in test [9], 0.678 (inactive).
`NC(=O)[C@H]1[C@@H]2C(=O)O[C@@H](c3ccccc3)[C@@H](c3ccccc3)N2[C@@H](c2ccc(O)cc2)[C@]12C(=O)Nc1ccc(C#CC3(O)CCCCCC3)cc12`: the composite z-score in test [1] worked out at 1.55; in [2], 1.23; in test [3] it was 0.505; in test [4], 0.946; in [5], 1.24; in test [6] it was 1.58. In addition, the composite z-score with Lefty1 amounted to 0.889; in test [8], 0.949. The results for the z-score in test [7] and in test [9] were -1.43 and 0.268 (inactive), respectively.
As to `CC(C)C[C@@H]1NC(=O)[C@@H]2C[C@H](C(=O)NCc3ccc(F)cc3)[C@H](c3ccc(O)cc3)N2C1=O`, the composite z-score came out at 2.13 in test [1]; 0.0885 in [2]; 0.317 in [3]; 0.248 in test [4]; 1.34 in test [5]; 1.91 in test [6]. The results for the composite z-score (in the test on Lefty1; in test [8]) were 0.689 and -0.299, respectively. Moreover, the figures for the z-score in test [7] and in test [9] were 0.634 and -0.0763 (inactive), respectively.
In the case of `CC(C)CNC(=O)[C@@]1(c2ccc([N+](=O)[O-])cc2)CC(=O)N(C(C)C)[C@@H]1c1ccc(CO)cc1`, the composite z-score was 0.217 in test [1]; -0.467 in [2]; -0.362 in test [3]; -1.2 in test [4]; 0.272 in test [5]; -1.25 in [6]. Also, the composite z-score with Lefty1 is -0.455; in [8] it was 0.486. Also, the z-score was -0.0836 in test [7] and 1.18 (inactive) in test [9].
Turning to `C=C[C@@H](O)[C@H]1CC(c2ccccc2)=NO1`, the composite z-score in test [1] is 0.103; in [2], -0.565; in [3], -0.0062; in test [4] it was -0.0611; in test [5], -0.16; in [6], -0.121. The results for the composite z-score (in the test on Lefty1; in [8]) were -0.0793 and -0.288, respectively. For the same compound, the z-score in test [7] is 1.12; in test [9], -1.53 (inactive).
